HCV inhibitor: HCV inhibition. 340,000 tested, 3.4% active. Huh7.5.1 HCVcc-Cre infection, luciferase reporter, 44 h. Potency, µM (top dose mostly 41.8 µM), for the others: at the highest dose activity change, negative = inhibition, usual class: inhibitors; further: potency means the concentration at half of the fitted maximal effect
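HCVcc-Cre virus at an moi near 0.5 was added right after compound to cells cultured 4 h from seeding (1,000 cells/well). Luciferase activity was determined 44 h later, 15 min after substrate addition at RT.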
VACV mCherry inh: vaccinia inhibition (mCherry reporter); 310,000 tested, 0.63% active; Potency, µM (titrated, usually from 36.5 µM), for inactives: top-dose activity change, negative = inhibition, most hits filed as inhibitors; Vaccinia virus mCherry reporter infection, fluorescence; AID 720579; calls by dose curve; tested in A549 cells; further: potency means the concentration at half of the fitted maximal effect; nearly all actives have a fitted effect of over 35% in size
Sm TGR inh: S. mansoni TGR enzyme inhibition. purified TGR, DTNB reduction, TNB absorbance 405 nm. Potency, µM (doses to about 114 µM), without a hit: at the highest dose activity change, negative = inhibition, actives largely listed as inhibitors. 360,000 tested, 3% active. AID 485364; further: potency means the concentration at half of the fitted maximal effect; nearly all actives have a fitted effect of over 60% in size
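TGR 20 nM + NADPH 100 uM (dispensed conc.), cpd preinc 15 min RT; start with NADPH (500 uM addition) then DTNB (15 mM addition). Kinetic TNB absorbance, 405 nm filter. Four-parameter Hill fit across titration.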
FMDV inh: blocks foot and mouth disease virus. FMDV antiviral cell-based qHTS. Potency, µM (top dose mostly 57.9 µM), for the others: at the highest dose activity change, negative = inhibition, hits mostly inhibitors. 410,000 tested, 1.2% active. AID 1159524; calls by dose curve; tested in HEK293T cells; further: read-out not given here; potency means the concentration at half of the fitted maximal effect; nearly all actives have a fitted effect of over 45% in size
VACV Venus inh: vaccinia inhibition (Venus reporter). Vaccinia virus Venus reporter expression, fluorescence. Potency, µM (series often up to 36.5 µM), without a hit: top-dose activity change, negative = inhibition, most hits filed as inhibitors. 330,000 tested, 0.46% active. AID 720580; calls by dose curve; tested in A549 cells; further: potency means the concentration at half of the fitted maximal effect; nearly all actives have a fitted effect of over 30% in size
HCMV inh: blocks human cytomegalovirus replication; HFF cells, HCMV-luciferase reporter, 72 h; hits give low values; activity change, negative = inhibition, % at 57.5 µM; 410,000 tested, 4.5% active; AID 1259415; in the data active means activity change below about -60%; inconclusive means no clear call, values can overlap the other calls; inactive means above about -39%
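After 16 h attachment at 37C, HFF cells received test compound and HCMV-luciferase (1 PFU/cell); reporter luminescence read 72 h later, data normalized against buffer-only and known inhibitor Salinomycin.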
The depositor's hits bear a star; i = inactive; u = inconclusive; x = no result shown; ! = not confirmed by another sample. The list is not random: actives were taken first. Their share in the collection is about 9.3%. Unless noted, the call rests on the fitted dose curve; in most records, active means well fitted curve in the direction sought with a large enough effect; inconclusive means small, poorly fitted or top-dose-only effect, or another doubt; inactive means no such curve, though single readings can be large; an effect the other way counts as inactive or inconclusive. On the % scale 0 is the no-effect control and ±100 the full control effect.

SMILES	HCV inhibitor	VACV mCherry inh	Sm TGR inh	FMDV inh	VACV Venus inh	HCMV inh
CCOC(=O)[C@]12Cc3ccccc3[C@H]1N(C(C)C)C(=O)c1ccccc12	x	u	x	17.8µM*	u	-105.3*
CCN(CC)S(=O)(=O)c1ccc2c(c1)N(CC(=O)NCCCN1CCN(c3ccccc3F)CC1)C(=O)CO2	x	-12.6%	-28.3%	-3.3%	-12.4%	-11.8
CCn1c(SCC(=O)c2ccc(Cl)cc2)nnc1-c1ccoc1C	u	-14.4%	25.1µM*	-3.9%	-0.9%	14.1
CCCS(=O)(=O)c1cn2cccc(N)c2c1S(=O)(=O)CCC	u	-3.3%	22.4µM*	-12.8%	15.0%	53.7
COc1cccc(OC)c1C(=O)OCC(=O)N1CCC(Cc2ccccc2)CC1	16.9%	i	x	-5.9%	-7.6%	-99.5*
O=[N+]([O-])c1cc(F)c(N2CCCC2)cc1N1CCNCC1	x	x	-24.7%	x	x	x
CCCOc1ccc(/C=N\NC(=O)CCc2n[nH]c(=O)[nH]c2=O)cc1OC	5.3%	i	0.0%	-7.3%	-7.0%	28.2
CCCCCCC(O)(c1ccccc1)C(CN1CCOCC1)c1ccccc1 (stereo not drawn)	u	x	-0.4%	u	x	-76.4*
O=C(O)C1CCCN1c1nc(-c2ccc(Cl)c(Cl)c2)cc(C(F)(F)F)n1 (stereo not drawn)	u	u	0.0%	-25.9%	u	0.0
COc1ccc(C(=O)c2c3ccccc3[n+]([O-])n2CCCN)cc1	12.3%	-12.2%	u	-2.6%	-5.9%	-95.5*!
Cc1cc(C(=O)CSc2ccc(F)cc2)cc(C)c1O	u	u	-33.7%	42.6%	-22.6%	3.6
CC1(C)OC(=O)C=C(CC2NS(=O)(=O)OC3CCCCC23)O1 (stereo not drawn)	2.51µM*	i	-4.6%	-7.7%	-5.6%	-3.4
CC(C)Cn1nc(NC(=O)C(C)(C)C)c2cc3ccccc3nc21	-9.5%	x	0.1%	-15.2%	x	u
COc1ccc(N2CCN(CCCNC(=O)C(=O)c3c[nH]c4ccccc34)CC2)cc1	u	u	-0.8%	-20.9%	-26.1%	19.4
O=C(NCCCc1nc2ccccc2n1Cc1ccc(Cl)cc1)c1ccco1	x	-12.2%	4.3%	u	-9.8%	-31.9
COC1(OC)C(/C=C/c2ccc(C)cc2)C(C#N)(C#N)C1(OC)OC (stereo not drawn)	u	14.1µM*	x	22.4µM*	28.2µM*	2.4
CCN1CCc2nc3sc(C(=O)Nc4cccc(Cl)c4C)c(N)c3cc2C1	x	u	0.0%	14.1µM*	-25.8%	u
CC(=O)Nc1cc[n+](CC(=O)c2ccc(Cl)cc2)cc1	u	i	2.1%	18.0%	-14.4%	-18.7
COc1cc(NC(=O)c2c(OC)cccc2OC)ccc1NC(=O)c1cc2ccccc2o1	25.1µM*	u	-10.2%	22.6%	u	44.8
N/C(=N\N=Cc1ccc2c(c1)OCO2)NN=Cc1ccc2c(c1)OCO2	-25.5%	-12.3%	x	0.7%	-17.9%	-73.5*
Cn1nnnc1SCC1=C(C(=O)O)N2C(=O)C(NC(=O)Cn3nc(C(F)F)cc3C3CC3)C2SC1 (stereo not drawn)	11.7%	x	3.55µM*	-10.4%	x	-22.7
O=C(COC(=O)C1(c2ccc(F)cc2)CCCC1)NCc1ccco1	-15.5%	4.5%	31.6µM*	-28.6%	5.0%	-1.3
CC1(C)CC(CCNC(=O)c2ccco2)CC(C)(C)N1	0.5%	x	-0.5%	-2.6%	x	13.7
Cc1nnc(SCc2ccc(CSc3nnc(C)c(=O)[nH]3)cc2)[nH]c1=O	15.3%	-10.3%	0.2%	-3.0%	4.6%	-37.6
C#CCOCCOCCOCCNc1nc(N2CCN(C(=O)CCCCCCCCCCNC(=O)[C@H](CCC(=O)O)n3cc(CCCCCN)nn3)CC2)nc(N2CCN(C(=O)CCCCCCCCCCNC(=O)[C@@H]([C@H](C)O)n3cc(C)nn3)CC2)n1	5.7%	i	-31.1%	9.1%	-10.2%	x
COc1ccc(OC)c(-c2cc(C(=O)Nc3c(C)nn(Cc4ccccc4Cl)c3C)no2)c1	15.8µM*	-13.4%	0.0%	-8.8%	-26.6%	-34.2
O=C(CSc1nncs1)NC1CCCCCCC1	-6.0%	-6.6%	-12.0%	11.2%	-5.8%	-17.8
Cc1ccc(C2CC2c2n[nH]c(=S)n2-c2ccc(C)cc2)cc1 (stereo not drawn)	25.1µM*	x	2.0%	4.5%	x	-8.2
O=C(CC1SC2=NCCN2C1=O)Nc1ccc(Cl)cc1 (stereo not drawn)	7.9%	x	8.3%	6.5%	x	38.0
